Substitutions are numbered along the chain they refer to.

The target of the first assay is T1, SIX6 (Homo sapiens, UniProt O95475 114-200, T139Q).
T1 sequence: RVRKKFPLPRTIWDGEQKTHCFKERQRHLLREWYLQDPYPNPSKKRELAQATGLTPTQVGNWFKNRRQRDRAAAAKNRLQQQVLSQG
As to the kind of experiment: PBM; 200 nM protein, PBS. The note with it: dsDNA, one strand shown.
Consider CCGTATCA, for which the binding signal is 11.1 upbm affinity estimate (log intensity, higher = more binding, comparable within an allelic series).

GATCCAAA: the binding signal was 10.5 upbm affinity estimate (log intensity, higher = more binding, comparable within an allelic series).

Regarding ACAATACT, the binding signal was 10.5 upbm affinity estimate (log intensity, higher = more binding, comparable within an allelic series).

AGGTGTCA: the binding signal is 11.1 upbm affinity estimate (log intensity, higher = more binding, comparable within an allelic series).

Consider ATCCAATA, for which the binding signal was 10.5 upbm affinity estimate (log intensity, higher = more binding, comparable within an allelic series).

In the case of GATCTTCA, the binding signal is 10.4 upbm affinity estimate (log intensity, higher = more binding, comparable within an allelic series).

Turning to GGATAGTA, the binding signal was 10.6 upbm affinity estimate (log intensity, higher = more binding, comparable within an allelic series).

AATACGAT: the binding signal is 10.7 upbm affinity estimate (log intensity, higher = more binding, comparable within an allelic series).

With ATCCTAAT, the binding signal was 10.5 upbm affinity estimate (log intensity, higher = more binding, comparable within an allelic series).

In the case of ACGGATCC, the binding signal was 10.5 upbm affinity estimate (log intensity, higher = more binding, comparable within an allelic series).

Regarding ATACAGAT, the binding signal is 10.8 upbm affinity estimate (log intensity, higher = more binding, comparable within an allelic series).

AGAATATC: the binding signal is 10.5 upbm affinity estimate (log intensity, higher = more binding, comparable within an allelic series).

As for ATACCTCC, the binding signal was 10.5 upbm affinity estimate (log intensity, higher = more binding, comparable within an allelic series).

Regarding ATTATCCG, the binding signal is 10.4 upbm affinity estimate (log intensity, higher = more binding, comparable within an allelic series).

As to AAGTATCT, the binding signal was 10.6 upbm affinity estimate (log intensity, higher = more binding, comparable within an allelic series).

GTATCTTA: the binding signal is 11 upbm affinity estimate (log intensity, higher = more binding, comparable within an allelic series).

The next assay has as its target T2, SIX6 (Homo sapiens, UniProt O95475 114-200, T165A).
T2 sequence: T1 sequence with Q26T, T52A
Nature of the assay: PBM; 200 nM protein, PBS. The following applies: dsDNA, one strand shown.
Consider CGGATAAA, for which the binding signal was 10.3 upbm affinity estimate (log intensity, higher = more binding, comparable within an allelic series).

In the case of CCGTATCA, the binding signal was 11.1 upbm affinity estimate (log intensity, higher = more binding, comparable within an allelic series).

Turning to GATCCAAA, the binding signal was 10.2 upbm affinity estimate (log intensity, higher = more binding, comparable within an allelic series).

For the sequence ACAATACT, the binding signal is 10.3 upbm affinity estimate (log intensity, higher = more binding, comparable within an allelic series).

Turning to AGGTGTCA, the binding signal was 11.2 upbm affinity estimate (log intensity, higher = more binding, comparable within an allelic series).

CTTGATAC: the binding signal is 11.1 upbm affinity estimate (log intensity, higher = more binding, comparable within an allelic series).

Regarding ATCCAATA, the binding signal was 10.4 upbm affinity estimate (log intensity, higher = more binding, comparable within an allelic series).

As to AATACGAT, the binding signal was 10.5 upbm affinity estimate (log intensity, higher = more binding, comparable within an allelic series).

Consider AGTATCAA, for which the binding signal is 11.1 upbm affinity estimate (log intensity, higher = more binding, comparable within an allelic series).

Regarding GGTGTCAC, the binding signal was 11.1 upbm affinity estimate (log intensity, higher = more binding, comparable within an allelic series).

Turning to ACTATACG, the binding signal was 10 upbm affinity estimate (log intensity, higher = more binding, comparable within an allelic series).

On to GGTGTCAA, for which the binding signal is 11.1 upbm affinity estimate (log intensity, higher = more binding, comparable within an allelic series).

ATCCTAAT: the binding signal was 10.2 upbm affinity estimate (log intensity, higher = more binding, comparable within an allelic series).

As for CATATCAA, the binding signal was 11.2 upbm affinity estimate (log intensity, higher = more binding, comparable within an allelic series).

For ATATCACG, the binding signal was 11 upbm affinity estimate (log intensity, higher = more binding, comparable within an allelic series).

Regarding ATATCACC, the binding signal was 11.1 upbm affinity estimate (log intensity, higher = more binding, comparable within an allelic series).

With AAGTGATA, the binding signal was 11.1 upbm affinity estimate (log intensity, higher = more binding, comparable within an allelic series).

For the sequence TGACACCA, the binding signal is 11.1 upbm affinity estimate (log intensity, higher = more binding, comparable within an allelic series).

For ATACAGAT, the binding signal is 10.5 upbm affinity estimate (log intensity, higher = more binding, comparable within an allelic series).

Regarding CTGACACC, the binding signal was 11.1 upbm affinity estimate (log intensity, higher = more binding, comparable within an allelic series).

As to CTGATATC, the binding signal is 11 upbm affinity estimate (log intensity, higher = more binding, comparable within an allelic series).

For GGGTGTCA, the binding signal is 11.1 upbm affinity estimate (log intensity, higher = more binding, comparable within an allelic series).

On to CGGTGTCA, for which the binding signal was 11.1 upbm affinity estimate (log intensity, higher = more binding, comparable within an allelic series).

Turning to AGAATATC, the binding signal was 10.4 upbm affinity estimate (log intensity, higher = more binding, comparable within an allelic series).

On to ATTATCCG, for which the binding signal is 10.2 upbm affinity estimate (log intensity, higher = more binding, comparable within an allelic series).

As to AAGTATCT, the binding signal is 10.4 upbm affinity estimate (log intensity, higher = more binding, comparable within an allelic series).

With GTATCTTA, the binding signal is 10.6 upbm affinity estimate (log intensity, higher = more binding, comparable within an allelic series).

Source of the values: PMC11006913.
